The sample as a whole holds a higher share of hits than the screen did.
Autofluor counter: flagged as autofluorescent in microsphere protease counterscreen; compound autofluorescence counterscreen, microsphere flow cytometry; stronger effect = higher value; fluorescence intensity (concentration not given with the values); hit rate 3.1% among 360,000; AID 624483; in the data active means fluorescence intensity above about 16000; inconclusive means no clear call, values can overlap the other calls
TcdB inh: TcdB glycohydrolase inhibitors, primary screen, biochemical, single point, plate reader; inhibition, % at 9.99 µM; TcdB glycohydrolase enzymatic assay; Toxin B (Clostridioides difficile), P18177; hit rate 0.24% among 350,000; in the data active means inhibition above about 10%
Target sequence (P18177 whole entry, looked up): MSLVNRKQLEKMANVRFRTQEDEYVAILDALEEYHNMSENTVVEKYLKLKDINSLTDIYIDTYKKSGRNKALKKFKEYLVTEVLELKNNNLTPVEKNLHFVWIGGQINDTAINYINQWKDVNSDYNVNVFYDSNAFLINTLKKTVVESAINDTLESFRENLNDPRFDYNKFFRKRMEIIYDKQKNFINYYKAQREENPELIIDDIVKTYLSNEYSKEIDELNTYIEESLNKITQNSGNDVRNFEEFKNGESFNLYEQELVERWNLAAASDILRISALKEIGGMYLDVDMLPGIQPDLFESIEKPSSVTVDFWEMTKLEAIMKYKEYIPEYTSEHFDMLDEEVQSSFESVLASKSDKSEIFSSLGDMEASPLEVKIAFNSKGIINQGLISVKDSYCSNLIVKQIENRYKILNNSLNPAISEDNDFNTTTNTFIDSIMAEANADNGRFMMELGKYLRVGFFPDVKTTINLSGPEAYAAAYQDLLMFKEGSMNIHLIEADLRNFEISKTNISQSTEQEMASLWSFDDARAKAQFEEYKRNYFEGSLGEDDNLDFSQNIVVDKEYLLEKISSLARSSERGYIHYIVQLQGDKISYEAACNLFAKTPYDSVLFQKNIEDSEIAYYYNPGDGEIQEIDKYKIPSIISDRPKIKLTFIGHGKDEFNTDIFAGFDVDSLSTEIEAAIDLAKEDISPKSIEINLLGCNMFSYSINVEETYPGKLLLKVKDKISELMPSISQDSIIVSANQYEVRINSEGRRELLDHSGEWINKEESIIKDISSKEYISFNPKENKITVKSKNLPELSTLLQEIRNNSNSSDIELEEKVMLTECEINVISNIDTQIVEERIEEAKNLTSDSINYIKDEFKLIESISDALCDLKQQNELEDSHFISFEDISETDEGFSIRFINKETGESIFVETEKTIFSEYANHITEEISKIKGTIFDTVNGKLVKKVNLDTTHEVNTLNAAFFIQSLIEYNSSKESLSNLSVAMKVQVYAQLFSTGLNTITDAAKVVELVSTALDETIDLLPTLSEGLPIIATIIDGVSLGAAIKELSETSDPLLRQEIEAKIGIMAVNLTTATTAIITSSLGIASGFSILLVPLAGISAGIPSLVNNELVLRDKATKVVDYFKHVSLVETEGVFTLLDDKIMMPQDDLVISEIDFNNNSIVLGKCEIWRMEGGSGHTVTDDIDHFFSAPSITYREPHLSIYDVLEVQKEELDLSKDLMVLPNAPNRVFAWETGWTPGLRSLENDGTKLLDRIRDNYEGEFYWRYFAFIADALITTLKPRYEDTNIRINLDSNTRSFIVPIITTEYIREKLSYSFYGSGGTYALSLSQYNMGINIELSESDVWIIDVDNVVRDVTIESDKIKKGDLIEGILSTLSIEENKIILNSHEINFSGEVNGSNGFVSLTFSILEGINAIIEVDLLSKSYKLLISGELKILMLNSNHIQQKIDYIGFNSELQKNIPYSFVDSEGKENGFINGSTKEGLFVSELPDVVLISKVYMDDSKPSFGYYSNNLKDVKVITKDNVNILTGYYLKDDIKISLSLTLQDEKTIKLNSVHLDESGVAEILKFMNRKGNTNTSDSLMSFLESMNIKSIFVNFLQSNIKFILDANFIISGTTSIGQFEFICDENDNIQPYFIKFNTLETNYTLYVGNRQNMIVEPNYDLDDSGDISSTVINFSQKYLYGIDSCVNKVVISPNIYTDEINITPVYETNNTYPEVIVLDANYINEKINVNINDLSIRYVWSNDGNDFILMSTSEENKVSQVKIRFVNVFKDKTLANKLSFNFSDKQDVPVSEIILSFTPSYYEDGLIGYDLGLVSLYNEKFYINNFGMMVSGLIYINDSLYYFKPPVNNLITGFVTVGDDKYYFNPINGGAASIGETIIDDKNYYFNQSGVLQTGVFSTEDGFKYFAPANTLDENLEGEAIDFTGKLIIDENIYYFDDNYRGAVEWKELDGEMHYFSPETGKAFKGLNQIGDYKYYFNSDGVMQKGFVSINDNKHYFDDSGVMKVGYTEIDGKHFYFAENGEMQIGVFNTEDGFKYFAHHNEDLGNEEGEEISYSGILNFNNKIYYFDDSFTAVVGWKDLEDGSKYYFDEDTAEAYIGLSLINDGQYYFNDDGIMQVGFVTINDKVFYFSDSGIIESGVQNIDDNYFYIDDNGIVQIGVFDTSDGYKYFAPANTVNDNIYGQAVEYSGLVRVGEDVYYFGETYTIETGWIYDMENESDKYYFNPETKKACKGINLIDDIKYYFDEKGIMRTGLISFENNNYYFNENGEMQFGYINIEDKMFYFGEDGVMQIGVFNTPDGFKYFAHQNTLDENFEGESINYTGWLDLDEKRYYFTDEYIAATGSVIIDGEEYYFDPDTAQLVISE
Anthrax LF inh2: Bacillus anthracis LF protease inhibitors, primary screen, biochemical, multiplex microsphere, MLPCN library | AID 588501, 2011 | multiplex microsphere protease cleavage assay | inhibition, % at 10 µM | hit rate 0.12% among 360,000
BoNT-F LC inh: BoNT/F light chain protease inhibitors, primary screen, biochemical, flow cytometry, MLPCN library; hit rate 0.22% among 360,000; Multiplex microsphere protease cleavage assay; Botulinum neurotoxin type F light chain protease (Clostridium botulinum); inhibition, % at 10 µM; in the data active means inhibition above about 35%, passing the limit was not always enough; inconclusive means no clear call, values can overlap the other calls
BoNT-A LC inh2: BoNT/A light chain protease inhibitors, primary screen, biochemical, flow cytometry, MLPCN library; multiplex microsphere protease substrate cleavage; inhibition, % at 10 µM; hit rate 0.17% among 360,000; AID 588499, 2011
Each line names hits and unclear results; the compound was inactive in the other large screens; ! = not active in a repeat. Unless noted, no stated cut-off is given here; in the data, active means inhibition above about 30%; inconclusive means no clear call, values can overlap the other calls; inactive means below that.

Cc1ccc(C(=O)NCc2ccc(N3CCN(C(=O)OC(C)(C)C)CC3)cc2)cc1	Autofluor counter 23049, BoNT-A LC inh2 inconclusive (no result: TcdB inh)
Oc1ccc(/C=N/n2cc(-c3ccccc3)[nH]c2=S)cc1	TcdB inh 14
O=C(NC1CCCCC1)N(CCO)Cc1cc2cc3c(cc2[nH]c1=O)OCCO3	none (no result: TcdB inh)
COc1ccc(NC(=O)[C@H](COCc2ccccc2)NC(=O)OC(C)(C)C)cc1	none (no result: TcdB inh)
CCOC(=O)c1sc(=S)n(-c2cc(OC)ccc2OC)c1N	none (no result: TcdB inh)
CC1CCc2c(sc(NC(=O)C(=O)NCc3ccco3)c2C#N)C1 (stereo unspecified)	Autofluor counter 20783, BoNT-A LC inh2 inconclusive
CCc1cc(C(=O)COc2ccccc2F)c(O)cc1O	Autofluor counter 18558, BoNT-A LC inh2 inconclusive
O=S(=O)(NC[C@H]1CC[C@@H]2[C@@H](CN2Cc2cccc(-c3ccccn3)c2)O1)c1ccccc1	none (no result: Autofluor counter, Anthrax LF inh2, BoNT-F LC inh, BoNT-A LC inh2)
CC/C(O)=C(\C#N)c1nnc2n1CCCCC2	Autofluor counter 20206 (no result: TcdB inh)
CC(C)NC(=O)N[C@@H]1CC[C@H](CCn2cc(-c3ccc(F)cc3)nn2)O[C@@H]1CO	none (no result: Autofluor counter, Anthrax LF inh2, BoNT-F LC inh, BoNT-A LC inh2)
COC(=O)c1ccc(N2CCC(C)CC2)c(N)c1	Autofluor counter 22414 (no result: TcdB inh)
CCOC(=O)C1CCN(C(=O)c2cn(CCOC)c(=O)c3c2c2ccccc2n3C)CC1	Autofluor counter 23452
CCCN(C)C[C@@H]1Oc2ncc(-c3cccc(C#N)c3)cc2C(=O)N([C@H](C)CO)C[C@@H]1C	none (no result: Autofluor counter, Anthrax LF inh2, BoNT-F LC inh, BoNT-A LC inh2)
CNC[C@@H]1Oc2ccc(NS(=O)(=O)c3ccc(C)cc3)cc2C(=O)N([C@@H](C)CO)C[C@H]1C	none (no result: Autofluor counter, Anthrax LF inh2, BoNT-F LC inh, BoNT-A LC inh2)
Cc1nnsc1C(=O)Nc1ccccc1Cl	Autofluor counter 21871 (no result: TcdB inh)
O=C(NCCc1ccc(F)cc1)c1cccc2c1C(=O)c1ccc(N3CCC(Cc4ccccc4)CC3)cc1S2(=O)=O	Anthrax LF inh2 41 (no result: TcdB inh)
O=C(NCC[C@H]1CC[C@@H](NC(=O)C2CCCC2)[C@@H](CO)O1)c1cnccn1	none (no result: Autofluor counter, Anthrax LF inh2, BoNT-F LC inh, BoNT-A LC inh2)
C[C@@H]1CN([C@@H](C)CO)C(=O)c2ccccc2-c2ccccc2CO[C@H]1CN(C)C(=O)c1ccccc1	none (no result: Autofluor counter, Anthrax LF inh2, BoNT-F LC inh, BoNT-A LC inh2)
CN1CC(c2ccc(Cl)c(Cl)c2)[C@@]2(COc3ccccc3C2=O)[C@@]12C(=O)Nc1ccccc12 (stereo partly specified)	Autofluor counter 20876 (no result: TcdB inh)
CC(C)CC#Cc1ccc([C@H]2[C@@H](CO)N3C(=O)CN(C(=O)CN4CCOCC4)C[C@@H]23)cc1	none (no result: Autofluor counter, Anthrax LF inh2, BoNT-F LC inh, BoNT-A LC inh2)
COc1ccccc1-n1c(SCC(=O)O)nc2c(sc(=S)n2-c2ccc(C)c(C)c2)c1=O	TcdB inh 11
NC(=O)CCCc1nc(-c2ccccc2)no1	BoNT-F LC inh inconclusive, BoNT-A LC inh2 inconclusive
Cc1cc(C(=O)N2CCN(C/C=C/c3ccccc3)CC2)no1	Autofluor counter 19463 (no result: TcdB inh)
COc1cccc(C2c3c(oc4ccc(Cl)cc4c3=O)C(=O)N2c2cc(C)on2)c1OC (stereo unspecified)	Autofluor counter 16528 (no result: TcdB inh)
Cc1ccc(S(=O)(=O)CNC(=S)c2cccc(Cl)c2)cc1	none (no result: TcdB inh)
C[C@@H]1CN([C@@H](C)CO)C(=O)c2cccc(NC(=O)C3CC3)c2O[C@H]1CN(C)Cc1ccc(-c2ccccc2)cc1	none (no result: Autofluor counter, Anthrax LF inh2, BoNT-F LC inh, BoNT-A LC inh2)
CC(C)C[C@H]1COCn2nncc2CC[C@@H](Cc2ccccc2)C(=O)N1	none (no result: Autofluor counter, Anthrax LF inh2, BoNT-F LC inh, BoNT-A LC inh2)
COc1ccc(C(=O)COC(=O)CSCc2c(C)noc2C)cc1OC	Autofluor counter 22438
Cc1oc2cc(O)ccc2c(=O)c1N1C(=O)c2ccccc2C1=O	Autofluor counter 19700 (no result: TcdB inh)
Clc1ncccc1-c1nc2ccccc2n1Cc1ccccc1	Autofluor counter 20310, BoNT-A LC inh2 inconclusive
Cc1ccc(CNC(=O)c2ccc(N3CCCC3=O)cc2)cc1	none (no result: TcdB inh)
O=C(Nc1nc(-c2ccccc2Cl)cs1)c1cccnc1	Autofluor counter 20683 (no result: TcdB inh)
O=C(CCNc1ccccc1)c1cccc([N+](=O)[O-])c1	Autofluor counter 20571 (no result: TcdB inh)
Fc1ccc(C[n+]2csc3ccccc32)cc1	Autofluor counter 22598, BoNT-A LC inh2 inconclusive
COc1ccc(S(=O)(=O)N(C)C[C@@H]2OCc3ccccc3-c3c(n(C)c4ccccc34)C(=O)N([C@H](C)CO)C[C@H]2C)cc1	none (no result: Autofluor counter, Anthrax LF inh2, BoNT-F LC inh, BoNT-A LC inh2)
COc1cc(OC)cc(C(=O)Nc2cccc(C(C)=O)c2)c1	Autofluor counter 22501 (no result: TcdB inh)
O=[N+]([O-])c1ccc(S(=O)(=O)CC2CSc3nc4ccccc4n32)cc1 (stereo unspecified)	none (no result: TcdB inh)
CCc1cc(C(=O)NNC(=S)NC2CCCCC2)cs1	none
C[C@H](CO)N1C[C@H](C)[C@@H](CN(C)C(=O)Nc2ccc(F)cc2)Oc2cc(/C=C/c3ccccc3)ccc2S1(=O)=O	none (no result: Autofluor counter, Anthrax LF inh2, BoNT-F LC inh, BoNT-A LC inh2)
CC(=O)N1CCN(c2ccc(S(C)(=O)=O)cc2[N+](=O)[O-])CC1	TcdB inh 11
Cn1c(=O)oc2cc(S(=O)(=O)NC3CCCCCCC3)ccc21	Autofluor counter 16482 (no result: TcdB inh)
COc1ccc2c3c(n(C)c2c1)[C@H](CO)N(C(=O)c1ccccc1)CC31CCN(CC2CC2)CC1	none (no result: Autofluor counter, Anthrax LF inh2, BoNT-F LC inh, BoNT-A LC inh2)
Cc1c2cnn(CC(=O)NC3CCCC3)c(=O)c2c(C)n1Cc1ccccc1	none (no result: Autofluor counter, Anthrax LF inh2, BoNT-F LC inh, BoNT-A LC inh2)
O=C(NCc1ccco1)c1cc2c(s1)CCCCC2	Autofluor counter 18946 (no result: TcdB inh)
CCc1cc(C(=O)Cc2ccc(F)cc2)c(O)cc1O	none
CCOC(=O)N1CCN(C(=O)CCc2c(C)nc3c(c(C)nn3-c3ccc(C)c(C)c3)c2C)CC1	Autofluor counter 20186 (no result: TcdB inh)
Cc1ccc(C(=O)n2cc(CCN3CCS(=O)(=O)CC3)c3ccccc32)cc1	Autofluor counter 16475 (no result: TcdB inh)
Cc1ccc(C)c2c1cc(C)c1nnc(SCC(=O)N3CCCc4ccccc43)n12	none (no result: TcdB inh)
Cc1noc(C)c1S(=O)(=O)Nc1ccc2c(c1)C(=O)N([C@@H](C)CO)C[C@@H](C)[C@@H](CN(C)Cc1ccc(C(F)(F)F)cc1)OCCCC[C@@H](C)O2	none (no result: Autofluor counter, Anthrax LF inh2, BoNT-F LC inh, BoNT-A LC inh2)
Cc1c(Cl)cccc1N1C(=O)C2ON(c3ccccc3)C(c3cccnc3)C2C1=O (stereo unspecified)	Autofluor counter 21730 (no result: TcdB inh)
C[C@@H]1CN([C@@H](C)CO)C(=O)c2cc(NS(C)(=O)=O)ccc2O[C@@H]1CN(C)C(=O)Nc1cccc2ccccc12	none (no result: Autofluor counter, Anthrax LF inh2, BoNT-F LC inh, BoNT-A LC inh2)
CCOC(=O)C1=C(C)NC2=C(C1c1ccc([N+](=O)[O-])cc1)S(=O)(=O)c1ccccc12 (stereo unspecified)	Autofluor counter 17917, BoNT-A LC inh2 inconclusive (no result: TcdB inh)
C=CCNC(=O)COc1ccc(Br)cc1Cl	Autofluor counter 20768 (no result: TcdB inh)
Cc1nc2ncnn2c(C)c1CCC(=O)O	none (no result: TcdB inh)
COc1cc(Cc2ccc(N)c(OC)c2)ccc1N	TcdB inh 15
COc1cc(/C=N/NC(=O)COc2ccccc2C)ccc1OC(=O)c1cccs1	Autofluor counter 22564, BoNT-A LC inh2 inconclusive (no result: TcdB inh)
O=C(Cn1nnc(-c2ccc(CN3CCOCC3)cc2)n1)Nc1nc(-c2ccccc2)cs1	Autofluor counter 21308 (no result: TcdB inh)
NC(=O)c1ccc[n+](CC(=O)c2ccc(NC(=O)c3ccccc3)cc2)c1	none
CCn1c(=O)cc(OCC(=O)Nc2ccc(C)cn2)c2ccccc21	Autofluor counter 19603 (no result: TcdB inh)

From PubChem
